# Laboratory results reported in article PMC4336329 (PLoS ONE, 2015).
# The whole screen tested about 310,000 compounds, of which about 2,200 (0.71%) showed an effect of 50% or more. The effect is printed as a negative number. What follows is part of a selection rich in strong results, with near analogues and random picks from the rest.
# Molecular target: human ether-à-go-go-related gene (hERG) potassium channel (human, UniProt Q12809)
# Assay: primary screen, population patch clamp on CHO cells stably expressing hERG; higher = less effect of the substance
# Chain of human ether-à-go-go-related gene (hERG) potassium channel (Q12809 whole entry, looked up): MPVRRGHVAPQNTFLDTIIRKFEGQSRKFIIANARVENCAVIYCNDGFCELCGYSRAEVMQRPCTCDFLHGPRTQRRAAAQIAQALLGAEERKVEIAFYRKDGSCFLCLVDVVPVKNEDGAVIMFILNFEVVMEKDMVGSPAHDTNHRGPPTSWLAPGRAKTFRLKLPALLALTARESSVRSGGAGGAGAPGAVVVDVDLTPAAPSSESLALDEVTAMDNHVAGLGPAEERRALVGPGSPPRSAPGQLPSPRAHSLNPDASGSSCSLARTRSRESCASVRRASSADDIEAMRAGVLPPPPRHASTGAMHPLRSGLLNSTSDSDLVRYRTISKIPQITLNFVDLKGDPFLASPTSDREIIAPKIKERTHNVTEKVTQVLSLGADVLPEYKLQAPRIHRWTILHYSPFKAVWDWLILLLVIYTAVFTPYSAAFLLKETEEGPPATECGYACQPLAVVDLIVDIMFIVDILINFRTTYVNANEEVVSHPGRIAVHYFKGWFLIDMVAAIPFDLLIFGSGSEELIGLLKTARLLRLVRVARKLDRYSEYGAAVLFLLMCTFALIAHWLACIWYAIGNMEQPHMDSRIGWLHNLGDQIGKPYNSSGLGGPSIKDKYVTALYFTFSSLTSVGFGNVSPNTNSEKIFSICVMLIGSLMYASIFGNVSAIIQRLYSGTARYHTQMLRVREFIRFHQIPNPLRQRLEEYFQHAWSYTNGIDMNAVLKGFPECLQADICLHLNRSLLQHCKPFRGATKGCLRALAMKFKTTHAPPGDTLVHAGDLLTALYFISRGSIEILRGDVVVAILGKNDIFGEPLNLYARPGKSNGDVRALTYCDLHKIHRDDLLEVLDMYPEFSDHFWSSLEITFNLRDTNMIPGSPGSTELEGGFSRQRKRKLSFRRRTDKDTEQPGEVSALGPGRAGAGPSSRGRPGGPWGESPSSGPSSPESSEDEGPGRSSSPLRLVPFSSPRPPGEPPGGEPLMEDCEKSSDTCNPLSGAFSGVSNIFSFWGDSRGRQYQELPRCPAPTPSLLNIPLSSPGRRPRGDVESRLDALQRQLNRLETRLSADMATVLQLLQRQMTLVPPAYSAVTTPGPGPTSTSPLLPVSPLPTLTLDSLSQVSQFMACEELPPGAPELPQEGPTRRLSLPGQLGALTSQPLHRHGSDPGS
row,SMILES,"hERG current change (%, negative = inhibition) at 1uM [%]"
1,COc1ccccc1N1C(=O)[C@@H]2[C@H](C1=O)[C@H](C(=O)c1ccc(OC(C)=O)cc1)N1N=CC=C[C@@H]21,15.9
2,CCCCc1ccc(NC(=S)NN2CCOCC2)cc1,12.1
3,Cc1ccc(OC(=O)c2ccc3nc(C)sc3c2)cc1,10
4,Cc1onc(-c2c(Cl)cccc2Cl)c1C(=O)O/N=C(\C#N)c1ccccc1,7.14
5,Cc1cc(N2CCC(C(=O)NCC3CC3)CC2)nc(-c2ccccc2)n1,-53
6,CCCN1C2CCCC1CC(NC(=O)c1cccc(Cl)c1)C2 (stereo not drawn),-2.98
7,CCN(CC)c1ccc(/C=C2\C(=O)NC(=S)N(C)C2=O)o1,7.14
8,CN1C2C=C(N(CCc3c[nH]c4ccccc34)C(=O)c3ccc(Cl)cc3)CC1CC2.Cl (stereo not drawn),-41.4
9,COc1ccccc1C(=O)Nc1c2c(nn1-c1cccc(C)c1C)CS(=O)C2 (stereo not drawn),-3.22
10,OCCC1CN(Cc2cccn2-c2ncccn2)CCN1CCc1ccccc1 (stereo not drawn),-44.6
11,O=[N+]([O-])c1ccccc1S(=O)(=O)N1CCN(C2CCN(Cc3ccccc3)CC2)CC1,-18.2
12,O=S(=O)(NCC(c1ccc2c(c1)OCO2)N1CCOCC1)c1ccc(Br)cc1 (stereo not drawn),12.6
13,N=c1c2c(-c3ccccc3)c(-c3ccccc3)oc2ncn1Cc1ccco1,9.94
14,Cc1cc(N2CCN(S(=O)(=O)c3ccc(Cl)c(Cl)c3)CC2)c2ccccc2n1,4.58
15,O=C(CSCc1c(F)cccc1Cl)NCC1CCCO1 (stereo not drawn),-1.83
16,CCC(C)(C)NC(=O)CN(C(=O)c1snc(C(N)=O)c1N)c1ccc2c(c1)OCO2,3.43
17,CCC(C)(C)n1nnnc1C(c1ccc2ncccc2c1)N1CCN2CCCC2C1 (stereo not drawn),8.16
18,CC(C)C[C@@H](COc1ccccc1)N1CCN(CCc2ccccc2)CCC1=O,-61.7
19,CCc1cc(=O)oc2cc(C)cc(OC(C)C(=O)NCCCn3ccnc3)c12 (stereo not drawn),2.72
20,OC(COc1ccc(F)cc1)CN1CCN(CC(O)COc2ccc(F)cc2)CC1 (stereo not drawn),-51.1
21,CCOC(=O)c1c(NC(=O)c2ccccc2C(=O)O)sc2c1CCC2,2.17
22,Cc1sc2nc(CN3CCCC3)nc(N3CCN(S(=O)(=O)c4cccs4)CC3)c2c1C,-65.2
23,Cc1c(C(=O)N2CCC(N3CCSCC3)CC2)oc2c(F)cccc12,2.81
24,O=c1c2[nH]c3ccc(Cl)cc3c2ncn1CCN1CCCCC1,-43.9
